# Assay results taken from PubChem BioAssay (NCATS).
# Inconclusive results are not listed. Unmarked numbers belong to inactive results. Calls come from the whole dose curve; as a rule, active = well fitted inhibition curve with a large enough effect; inconclusive = small, poorly fitted or top-dose-only effect; inactive = flat fitted curve, though single readings scatter.
# Biological target: Calcium and integrin-binding protein 1 (Homo sapiens) (UniProt Q99828)
# Assay: Primary qHTS for Identification of Calcium Integrin Binding Protein 1 (CIB1) Competitor (AID 1508620);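 note: GST tagged CIB1 binding a fluorescein labelled alphaIIb integrin peptide tracer; top concentration of the series differs between compounds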
# Conditions: CIB1-GST / FITC-alphaIIb peptide fluorescence polarization; series mostly up to 114 µM; activity change, negative = inhibition: at the top concentration
# In short: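 CIB1-GST (1 uM final) and compound incubated 15 min at room temperature before adding FITC-alphaIIb peptide tracer (100 nM final). Competition for binding read by fluorescence polarization (ex 480, em 540) after another 15 min at room temperature.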
# % is set by controls: 0 for no effect and ±100 for the full control effect.
# Chain of Calcium and integrin-binding protein 1 (Homo sapiens) (Q99828 whole entry, looked up): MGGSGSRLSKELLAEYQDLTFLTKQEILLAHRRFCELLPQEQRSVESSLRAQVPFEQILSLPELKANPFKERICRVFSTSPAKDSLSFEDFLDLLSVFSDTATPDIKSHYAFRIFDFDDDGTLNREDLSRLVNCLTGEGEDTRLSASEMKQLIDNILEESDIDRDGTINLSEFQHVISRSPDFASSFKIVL
row,SMILES,"activity change, negative = inhibition [%]"
1,COc1ccc(C(=O)Nc2ccc(-c3nc4ccccc4[nH]3)cc2)cc1OC,-0.868
2,N#Cc1c(-c2cccc(O)c2)no[n+]1[O-],0.79
3,NC(=O)c1ccc(-c2noc(-c3ccccc3F)n2)cc1,1.67
4,O=C1CCc2cc(S(=O)(=O)Nc3ccccc3-c3ccccc3)ccc2N1,1.77
5,COc1ccc2ncnc(NCc3cccs3)c2c1-c1ccc2c(c1)OCO2,-4.45
6,COc1ccc(C2c3c(nc(Cc4ccccc4)[nH]c3=O)Oc3ccc4ccccc4c32)cc1OC (stereo not given),1.52
7,Cc1cn([C@H]2C[C@H](N[S+](=O)([O-])Cc3ccc([N+](=O)[O-])cc3)[C@@H](CO)O2)c(=O)[nH]c1=O,-2.79
8,Fc1cc(-c2nc(Nc3ccc(F)c(F)c3)c3ccccc3n2)ccn1,5.17
9,Cc1cc(-c2ccccc2)n2ncc(C(=O)Nc3ccc(Cl)c(Cl)c3)c2n1,3.28
10,FC(F)(F)c1ccc(-c2nc(NCc3ccc(-c4ccnc(C(F)(F)F)c4)cc3)c3ccccc3n2)cc1,5.6
11,CCCCC(OC(=O)CNC(=O)c1ccccc1)C(=O)Nc1cc(C(F)(F)F)ccc1Cl (stereo not given),3.67
12,Cc1csc(CNc2ncnc3ccc(-c4ccc5c(c4)OCCO5)cc23)c1,0.566
13,O=C(COc1ccc(F)cc1)NCCc1nc2ccccc2[nH]1,0.396
14,Cc1cc(-c2nnc3n2CCCCC3)c(C)n1-c1cccc(C#N)c1,3.78
15,O=[S+]([O-])(Nc1ccccc1)c1ccc(NCc2cccc(Cl)c2F)cc1,8.19
16,CSc1ccc(-c2cnc(N3CCC(C(N)=O)CC3)s2)cc1,1.58
17,Cc1ccc(OCCn2c(CCNC(=O)/C=C/c3ccccc3)nc3ccccc32)cc1,32.6
18,N#Cc1ccccc1S(=O)(=O)N1CCN(S(=O)(=O)c2ccc3c(c2)OCCO3)CC1,0.611
19,Cc1ccc(OCCn2c(CCNC(=O)Cc3cc(F)ccc3F)nc3ccccc32)cc1,27.4
20,c1c[nH]c(CNc2ncnc3ccc(-c4ccoc4)cc23)n1,-3.22

row,SMILES,"activity change, negative = inhibition [%]"
1,COc1cccc(C2=Nn3c(nnc3-c3ccccc3C)SC2)c1,-13.2
2,COc1ccccc1-c1nnc2n1N=C(c1c(OC)cccc1OC)CS2,6.7
3,COc1ccc2c(c1)Oc1nc(-c3ccc(C)cc3)nc(SCC(=O)Nc3cccc(C(=O)O)c3)c1C2,0.615
4,Cc1cc(C)nc(NC(=S)N2CCN(c3ccc4cn(C)nc4c3)CC2)c1,-2.21
5,Cc1cnc(-c2ccccc2OC(C)C)nc1NCc1ccc(-n2ccnn2)cc1,-7
6,O=S(=O)(c1cccc(-c2n[nH]c(=S)n2-c2ccccc2)c1)N1CCCC1,3.01
7,O=C1NC(=O)/C(=C/c2cccn2-c2ccc(P(=O)(O)O)cc2)N1,0.227
8,COc1ccc(C2Nc3ccccc3C(=O)N2Cc2cccc(Cl)c2)cc1COc1ccc(NC(C)=O)cc1 (stereo not given),0.359
9,COc1cccc(C2c3c(ncn(Cc4cccs4)c3=N)Oc3ccc4ccccc4c32)c1 (stereo not given),5.93
10,CC(=O)Nc1sc2c(c1-c1nc3ccccc3s1)CN(C1COC1)C2,-15.4
11,COc1ccc(S(=O)(=O)N2CCN(S(=O)(=O)c3c(F)cccc3F)CC2)cc1,6.24
12,CN(CC(F)(F)F)c1nc(NCc2ccc(-c3cccnc3)cc2)c2ccccc2n1,2.89
13,O=[N+]([O-])c1cccc(S(=O)(=O)N2CCN(S(=O)(=O)c3ccc4c(c3)OCCO4)CC2)c1,-4.4
14,Oc1ccc(CNc2ccccc2Cl)c2cccnc12,14.3
15,COc1c(Cl)cccc1NC(=O)c1c(NC(=O)Cc2ccccc2)sc2c1CCCC2,0.681
16,COc1cccc(C2=Nn3c(nnc3-c3ccccc3O)SC2)c1,3.5
17,Cc1ccc(OCCn2c(CCNC(=O)c3cccc4[nH]ccc34)nc3ccccc32)cc1,7.24
18,COc1cccc(-c2nnc3n2N=C(c2cc(OC)ccc2OC)CS3)c1,0.905
19,FC(F)(F)c1ccc(N2CCN(C(=S)Nc3ccccn3)CC2)cc1,-22.5
20,Cc1ccc(NS(=O)(=O)c2cc3c(cc2Cl)NC(=O)C3)cc1C,-1.13
